Experimental findings from PubChem BioAssay AID1779 (Sanford-Burnham Center for Chemical Genomics, 2009) are described below.

The structures appear in SMILES notation. Out of some 290,000 compounds screened, about 160 (0.055%) were called active. For the sample, actives were picked, then their nearest neighbours and some compounds at random. A number with no mark means an inactive call. Rule as the data show it: active = inhibition above about 50%; inactive = the rest.

Broadly, the inhibition is the drop in the measured response relative to a control, in per cent.

For this assay, the target named is Tyrosine-protein phosphatase non-receptor type 22 (Homo sapiens) (UniProt Q9Y2R2). As to the kind of experiment: inhibitors of LYP phosphatase, biochemical, fluorescence intensity, uHTS (AID 1779).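 Also: plate controls were vehicle with enzyme for no effect and no enzyme for full effect.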 The settings on record: recombinant LYP phosphatase, at 11.5 µM, stronger effect = higher value.
Tyrosine-protein phosphatase non-receptor type 22 (Homo sapiens), sequence (Q9Y2R2 whole entry, looked up): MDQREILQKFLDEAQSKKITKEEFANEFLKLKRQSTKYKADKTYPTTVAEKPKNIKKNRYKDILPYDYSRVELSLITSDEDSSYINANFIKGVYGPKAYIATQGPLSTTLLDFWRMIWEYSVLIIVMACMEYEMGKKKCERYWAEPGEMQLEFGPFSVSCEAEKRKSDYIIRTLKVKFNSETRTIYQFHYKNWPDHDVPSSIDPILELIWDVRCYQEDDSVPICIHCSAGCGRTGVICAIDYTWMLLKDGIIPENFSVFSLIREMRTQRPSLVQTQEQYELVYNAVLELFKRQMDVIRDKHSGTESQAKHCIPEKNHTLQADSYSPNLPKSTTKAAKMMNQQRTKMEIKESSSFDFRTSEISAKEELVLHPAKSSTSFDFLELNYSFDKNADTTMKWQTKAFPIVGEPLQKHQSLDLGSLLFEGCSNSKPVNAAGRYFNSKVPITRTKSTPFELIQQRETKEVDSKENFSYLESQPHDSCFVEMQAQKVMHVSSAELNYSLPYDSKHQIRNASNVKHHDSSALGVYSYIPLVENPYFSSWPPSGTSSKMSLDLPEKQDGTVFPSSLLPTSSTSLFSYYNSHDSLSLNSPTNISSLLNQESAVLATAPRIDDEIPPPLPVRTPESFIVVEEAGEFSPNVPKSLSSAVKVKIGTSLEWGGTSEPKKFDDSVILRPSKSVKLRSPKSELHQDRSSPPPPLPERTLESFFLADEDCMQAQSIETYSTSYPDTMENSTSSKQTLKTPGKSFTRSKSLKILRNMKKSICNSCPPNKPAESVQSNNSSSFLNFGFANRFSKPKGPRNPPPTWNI
Take `O=C1C2C(C(=O)N1/N=C/c1cc([N+](=O)[O-])ccc1O)C1C=CC2C12CC2` (centres undefined): the inhibition is 0.1%.

Consider `CCOC(=O)C(C(C)C)C(N)Cc1ccc(F)cc1` (centres undefined), for which the inhibition was -7.7%.

Consider `CC(=O)c1cccc(NC(=O)NC(C)c2ccc3c(c2)OCO3)c1` (centres undefined), for which the inhibition was -12.5%.

Take `O=C(c1cccs1)c1no[n+]([O-])c1C(=O)c1cccs1`: the inhibition is 55.5% (active).

Regarding `CCOC1(C)OCC(=O)[C@]2(CCC3C4CCC5=CC(=O)C=CC5(C)C4C(=O)CC32C)O1` (some centres undefined), the inhibition is 55.8% (active).

Take `CCOC(=O)c1c(-c2ccc(-c3ccccc3)cc2)csc1NC(=O)C1C2CCC(O2)C1C(=O)O` (centres undefined): the inhibition is 20.8%.

On to `CSc1nsc(SCC(=O)Nc2cccc(C(=O)O)c2)n1`, for which the inhibition was -1.3%.

For the compound `COc1ccc(Cc2nnc(NC(=O)c3ccccc3F)s2)cc1OC`, the inhibition was 66.6% (active).

`CC(C)Cc1nc(S(=O)(=O)c2ccc(Cl)cc2)c(N2CCOCC2)o1`: the inhibition was 81.8% (active).

`CCCc1cc(-c2n[nH]c(=S)n2CC)cs1`: the inhibition was -1.3%.

As for `O=C(CNC(=O)c1ccc(F)cc1)NCc1ccc(Cl)cc1`, the inhibition is -3%.

For `CCOC(=O)c1c(-c2ccc(C)cc2)csc1NC(=O)c1cccc(N2C(=O)CCC2=O)c1`, the inhibition was 1%.

On to `CCC(C)n1c(C)nc2c(c1=O)c1nc3ccccc3nc1n2CCC1=CCCCC1` (centres undefined), for which the inhibition was 7.5%.

Turning to `CC(=O)N(C)c1ccc(NC(=S)Nc2cccc3ccccc23)cc1`, the inhibition is -2.8%.

Regarding `C[C@]12C=CC(=O)C=C1CC[C@@H]1[C@@H]2C(=O)C[C@@]2(C)[C@H]1CC[C@]2(O)C(=O)CO`, the inhibition was -5.9%.

As to `CCN(CC)CCNC(=O)C1CCN(S(=O)(=O)N2CCCCC2)CC1`, the inhibition was -7.2%.

In the case of `COc1ccc(CNC(=O)c2cc(-c3ccccc3O)n[nH]2)cc1`, the inhibition was 53.5% (active).

As for `CCOC(=O)c1ccc2c(c1)C1C=CCC1C(C(=O)O)N2` (centres undefined), the inhibition is 19.2%.

`Cc1cc2oc(=O)cc(CN(C)Cc3ccccc3F)c2cc1Cl`: the inhibition is -0.7%.

`COc1ccccc1OCC(=O)N(Cc1nc(-c2ccccc2)no1)C(C)C`: the inhibition is -3.5%.

As for `O=C(N=C1SC2CS(=O)(=O)CC2N1Cc1ccccc1Cl)C1CC1` (centres undefined), the inhibition is -11.3%.

Take `Cc1cc(C(=O)NCCCN2CCCC2=O)cs1`: the inhibition is 75.4% (active).

In the case of `COc1ccc(-c2sc3ccccc3c2C#CC2(O)CCCCC2)cc1`, the inhibition was -5%.

With `CCCc1cc(C(=O)NC2CCCN(Cc3ccccc3F)C2)no1` (centres undefined), the inhibition is -1.5%.

Regarding `C/C(=N\NC(=O)c1c(-c2ccccc2Cl)noc1C)c1cccc(NC(=O)C(C)C)c1`, the inhibition is 77.1% (active).

With `O=C(c1ccccc1)N1CCN(C(=O)c2cccnc2)CC1`, the inhibition was -0.5%.

As to `Cc1ccc(NC(=Nc2ccc(Br)cc2)N2CCOCC2)cc1C`, the inhibition was -2.9%.

With `Cc1ccc([C@@H]2[C@@H]3C(=O)N(C)C(=O)[C@@H]3[C@]3(C)C(=O)N(CCO)CC(=O)N23)o1`, the inhibition is -10.2%.

Consider `CCCOC(=O)c1c(-c2ccc(C)cc2C)csc1NC(=O)C1C2CCC(O2)C1C(=O)O` (centres undefined), for which the inhibition is 66.6% (active).

Consider `COc1ccc(-c2nc(SC)n(C(=O)c3ccco3)n2)cc1`, for which the inhibition is -4.5%.

In the case of `S=C(NCc1ccccc1Cl)NC1CCCC1`, the inhibition is -7.7%.

On to `CCOC(=O)c1c(-c2cccc3ccccc23)csc1NC(=O)C1C2CCC(O2)C1C(=O)O` (centres undefined), for which the inhibition was 4.2%.

`COCCN1C(=O)/C(=C2/C(=O)N(CC(=O)Nc3ccccc3Cl)c3ccccc32)SC1=S`: the inhibition was -3.5%.

For `Fc1ccc(-c2csc(=S)[nH]2)cc1`, the inhibition is -2%.

On to `CCN(CC)C(=O)c1sc(NC(=O)Cc2ccccc2)c(C#N)c1C`, for which the inhibition was -7.8%.

Regarding `CCOc1cc(/C=N\NC(=O)c2ccc(NC(=O)C(C)(C)C)cc2)ccc1OC(=O)c1ccc(C)cc1`, the inhibition was -4%.

As for `CCOC(=O)c1ccc(NC(=S)NC(=O)c2nn(CC)cc2Br)cc1`, the inhibition was 1.9%.

In the case of `CCCNC(=O)c1ccccc1N1CCN(CCCCN2C(=O)C3CCCCN3C2=O)CC1` (centres undefined), the inhibition is -16.7%.

In the case of `O=C(NCc1ccncc1)c1cncc(Br)c1`, the inhibition is -9.5%.

Take `Cc1cccc(NC(=S)N=Nc2c(O)n(CN3CCOCC3)c3ccccc23)c1C`: the inhibition is -4.1%.

On to `c1ccc2c(CN3CCCCC3)csc2c1`, for which the inhibition is 68.1% (active).

In the case of `COCCNC(=O)c1c(CSc2ccccc2)noc1C(=O)NCc1ccccc1`, the inhibition was -2.5%.

For the compound `CC(OC(=O)c1ccc(NS(=O)(=O)c2ccc3[nH]c(=O)[nH]c3c2)cc1)C(N)=O` (centres undefined), the inhibition was -4.3%.

In the case of `CCNC(=S)N/N=C(\C)c1ccc2ccccc2c1OC(F)F`, the inhibition was 4%.

In the case of `CCOC(=O)c1sc2nc3c(SCCC#N)cc(C(=O)c4cc(F)ccc4O)cn3c(=O)c2c1C`, the inhibition is 1.4%.

As for `Cc1ccc(C)n1-c1ccc(-c2ccn[nH]2)cc1`, the inhibition is 50% (active).

Turning to `O=C(CSc1ccc2c(c1)OCCO2)Nc1ccc(Cl)cn1`, the inhibition was -8.6%.

On to `CCCC(=O)NC(=S)Nc1ccccc1F`, for which the inhibition was -10.5%.

Regarding `Cc1occc1C(=O)NNS(=O)(=O)c1ccc([N+](=O)[O-])cc1`, the inhibition is -10.5%.

On to `CCCc1nc2ccc([N+](=O)[O-])cc2[nH]1`, for which the inhibition is -5.4%.

In the case of `Cc1ccc(CN(CC(=O)NC(C)(C)C)C(=O)CNC(=O)c2cccs2)cc1`, the inhibition is -5.3%.

Consider `O=C(CCCN1C(=O)/C(=C/c2cccs2)SC1=S)Nc1cc([N+](=O)[O-])ccc1O`, for which the inhibition is -12.6%.

Consider `Cc1ccc(C(=O)N2CCN(S(=O)(=O)N3CCCCC3)CC2)cc1`, for which the inhibition is -11.4%.

For `CCc1cccc(NC(=O)C2CCCN(c3ncnc4c3nc3n4CCCCC3)C2)c1` (centres undefined), the inhibition was -6.4%.

Regarding `CC1(NC(=O)CC[N+](C)(C)CCO)CS(=O)(=O)CC1S(=O)(=O)[O-]` (centres undefined), the inhibition is 0.6%.

On to `C(=N\Nc1nc(-c2ccccc2)cs1)/c1cccnc1`, for which the inhibition was 4.2%.

Take `Cc1cccc(C)c1N1CCN(c2n[nH]c(N)n2)CC1`: the inhibition is -8.3%.

As for `COc1cc(/C=N/NC(=O)c2cc(-c3ccccc3)nc3ccccc23)ccc1O`, the inhibition is -1.5%.

As to `CCOc1ccc(C2C(C#N)=C(N)Oc3cc(C)n(CCN(C)C)c(=O)c32)cc1OCC` (centres undefined), the inhibition is -1.7%.

As for `O=C(Cn1c(=O)n(-c2cccc(C(F)(F)F)c2)c(=O)c2sccc21)NCC1CCCO1` (centres undefined), the inhibition was -9.3%.

On to `Fc1ccccc1Cn1nnc2c(NCCc3ccccn3)ncnc21`, for which the inhibition was -5.2%.

Regarding `COc1cc(/C=C/C(=O)OCC(=O)c2c(N)n(C)c(=O)n(C)c2=O)ccc1O`, the inhibition is 2.2%.

Take `COC(=O)CCCC1=CC2=C(c3ccccc3)C(=O)C(C)(OC(=O)C3CCCC3)C(=O)C2=CN1CC1CC1` (centres undefined): the inhibition is -6.7%.

Take `COc1cc(N(C)C)c([N+](=O)[O-])cc1C(=O)NC(C)CNc1ccc([N+](=O)[O-])cc1Cl` (centres undefined): the inhibition is -7.4%.

In the case of `CCCCOc1ccc(CN2CCCCC2)cc1`, the inhibition was 67.8% (active).

In the case of `Cc1cc(=O)n2c(n1)NC(Nc1cccc(C)c1C)=NC2c1ccc(F)cc1` (centres undefined), the inhibition is -3.8%.

Regarding `CN1CCN(c2ccccc2NC(=O)Cc2ccc(Cl)cc2)CC1`, the inhibition was -9.1%.

With `COCC(=O)N(Cc1cc2ccc(C)cc2[nH]c1=O)c1cccc(C)c1`, the inhibition was -1%.

In the case of `COC(=O)CNC(=O)c1ccc(C)s1`, the inhibition was -7.8%.

As to `CCOc1ccc(C2C(C#N)=C(N)Oc3cc(C)n(CCN4CCOCC4)c(=O)c32)cc1OCC` (centres undefined), the inhibition is 61.4% (active).

As for `Cc1cc(C)nc(NC(=O)c2cc(-c3ccc(C)s3)nc3ccccc23)c1`, the inhibition is 79.7% (active).

As to `Cc1ccc2c(C)c(C(=O)NCC(C)(C)N3CCOCC3)oc2c1C`, the inhibition is -8.2%.

On to `Cc1ccc(NC(=O)c2cccc3ccccc23)cc1`, for which the inhibition was -8.7%.

For `Cc1cccc(N2CCN(C(=O)c3ccc(Cl)c(NC4=NC5CS(=O)(=O)CC5S4)c3)CC2C)c1` (centres undefined), the inhibition is -0.7%.

Take `COc1ccc(C(C(=O)NC2CCCC2)N2CCc3ccccc32)cc1` (centres undefined): the inhibition was 88.2% (active).

Take `O=C(O)CCCNc1cc(N2CCN(C(=O)c3ccco3)CC2)c2noc3c2c1C(=O)c1ccccc1-3`: the inhibition is 2.4%.

As to `COc1cccc(CNC(=O)c2csc3c2CCCC3)c1`, the inhibition is -8.1%.

On to `CC(C)N(C(=O)CSc1nc2ccccc2n1Cc1ccccc1F)C(C)C`, for which the inhibition was 5.2%.

Turning to `O=C(c1cc2cc(F)ccc2[nH]1)N1CCN(C(=O)c2ccco2)CC1`, the inhibition was 95.1% (active).

On to `CC(=O)N1CCc2c(sc3c2c(=O)n(-c2ccccc2)c(=O)n3CC(=O)NCC2CCCO2)C1` (centres undefined), for which the inhibition was -11%.

Turning to `Cc1nn(Cc2cccc(C(=O)NC34CC5CC(CC(C5)C3)C4)c2)c(C)c1Br`, the inhibition was 94.4% (active).

For the compound `COc1ccc(N2CCN(C(=O)c3ccc(S(=O)(=O)N4CCCC4)cc3)CC2)cc1`, the inhibition was -0.4%.

`CCCN1C(=O)C2(C(C(=O)c3ccc(C)o3)=C(O)C(=O)N2CCCOC)c2ccccc21` (centres undefined): the inhibition is 3.3%.

As to `O=C(N/N=C/c1ccccn1)c1ccccc1`, the inhibition was 2.8%.

`COc1cc(/C=N/n2c(-c3ccccc3)n[nH]c2=S)cc(OC)c1OC`: the inhibition was -1.8%.

On to `CCC1CCCCN1CCCNC(=O)c1ccc(CS(=O)(=O)Cc2ccccc2F)o1` (centres undefined), for which the inhibition is 56.2% (active).

Turning to `Cc1cccc(NC(=O)c2cc(-c3ccc(C)s3)nc3ccccc23)n1`, the inhibition is 6.1%.

Take `CC1=NNC(=O)C1CCC(=O)N/N=C(\C)c1ccccc1` (centres undefined): the inhibition was -4.6%.

Turning to `O=C(NCc1ccccc1)c1cncc(Br)c1`, the inhibition was 67.8% (active).

For `COc1ccc(/C=N\NC(=O)COc2ccccc2)c(C(=O)O)c1OC`, the inhibition was 2.3%.

For `CCC1CCCCN1CCCNC(=O)c1ccc(CS(=O)(=O)c2ccccc2C)o1` (centres undefined), the inhibition was -13.2%.

With `O=C(COC(=O)c1cc(-c2cccs2)nn1-c1ccccc1)Nc1ccc(Cl)c([N+](=O)[O-])c1`, the inhibition was 2%.

As for `O=C1CC(N2CCN(c3cccc(C(F)(F)F)c3)CC2)C(=O)N1c1ccc(F)cc1` (centres undefined), the inhibition is 4.8%.

As for `Cc1ccc(NC(=O)COC(=O)c2cc(-c3cccs3)nn2-c2ccccc2)cc1[N+](=O)[O-]`, the inhibition was 74.9% (active).
